Compound activity from PubChem.
Most compounds without a hit are left out; they make up all but 2.1% or so of the library.
ADAM10 inh: human ADAM10 inhibitors, primary screen, biochemical, QFRET, HTS | Disintegrin and metalloproteinase domain-containing protein 10 (Homo sapiens), O14672 | recombinant ADAM10, EDANS/DABCYL FRET peptide cleavage, 3 h | inhibition, % at 7 µM | hit rate 0.62% among 370,000 | AID 720582, 2013;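 active means inhibition above a per-campaign cutoff equal to the mean of compounds falling between control-based bounds plus 3 SD, cut at about 20% in these data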;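 further: 0% = DMSO wells while the 100% control is not disclosed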
Rce1 inh: yeast Rce1p protease inhibitors, primary screen, biochemical, fluorescence, cell-free homogeneous. CAAX prenyl protease 2 (Saccharomyces cerevisiae (strain ATCC 204508 / S288c)), Q03530. yeast membranes, quenched prenylated peptide cleavage fluorescence. calls only. hit rate 0.27% among 290,000. AID 2563, 2010;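 active means fall in fluorescence gain of 50% or more versus controls, with final raw signal at or below 3038400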;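 further: plate controls were neutral control wells for no effect and wells lacking membranes for full effect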
PLC-beta3 inh: human PLC-beta3 inhibitors, primary screen, biochemical, fluorescence | 1-phosphatidylinositol 4,5-bisphosphate phosphodiesterase beta-3 (Homo sapiens), Q01970 | Purified PLC-beta3, fluorogenic substrate | inhibition, % at 12.2 µM | hit rate 0.18% among 370,000 | AID 720704, 2013; in the data active means inhibition above about 11%;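 further: 0% = median of compound wells on plate and 100% = full blocker control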
PLC-gamma1 inh: PLC-gamma1 enzyme inhibitors, primary screen, biochemical, fluorescence, purified enzyme | 1-phosphatidylinositol 4,5-bisphosphate phosphodiesterase gamma-1 (Homo sapiens), P19174 | fluorogenic substrate | inhibition, % at 12.2 µM | hit rate 0.84% among 370,000 | AID 720700, 2013; in the data active means inhibition above about 9.5%
ADAM17 inh: ADAM17 inhibitors, primary screen, biochemical, QFRET | inhibition, % at 6.95 µM | AID 720648, 2013 | recombinant ADAM17, EDANS/DABCYL FRET peptide cleavage | hit rate 0.83% among 370,000 | Disintegrin and metalloproteinase domain-containing protein 17 (Homo sapiens), P78536;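 active means inhibition above the mean of compounds lying between control limits plus 3 SD, set per campaign, cut at about 8.5% in these data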;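 further: 0% = DMSO-only wells as the low control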
Target sequence (P78536 215-824 limits assumed): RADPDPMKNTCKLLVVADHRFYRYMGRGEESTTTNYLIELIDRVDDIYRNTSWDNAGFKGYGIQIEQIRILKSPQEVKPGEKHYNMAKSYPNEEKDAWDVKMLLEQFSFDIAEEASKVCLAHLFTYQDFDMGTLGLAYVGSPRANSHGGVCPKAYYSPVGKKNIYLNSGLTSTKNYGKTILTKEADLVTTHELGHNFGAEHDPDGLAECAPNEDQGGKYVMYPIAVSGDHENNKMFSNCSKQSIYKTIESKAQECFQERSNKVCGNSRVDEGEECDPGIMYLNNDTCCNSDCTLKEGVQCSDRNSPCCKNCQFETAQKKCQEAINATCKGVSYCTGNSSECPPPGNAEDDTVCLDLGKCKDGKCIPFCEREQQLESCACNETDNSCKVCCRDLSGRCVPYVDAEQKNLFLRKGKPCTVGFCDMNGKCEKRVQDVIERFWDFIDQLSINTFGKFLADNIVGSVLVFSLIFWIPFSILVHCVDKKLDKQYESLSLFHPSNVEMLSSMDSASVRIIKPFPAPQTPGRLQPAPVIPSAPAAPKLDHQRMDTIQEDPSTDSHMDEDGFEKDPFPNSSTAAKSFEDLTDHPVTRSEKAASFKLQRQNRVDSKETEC
ADAM10 counter: ADAM10 inhibitors, counter-screen for ADAM17 exosite inhibitor project, biochemical, FRET, human ADAM10; recombinant ADAM10, EDANS/DABCYL FRET peptide cleavage, 3 h; AID 743256, 2014; shares compounds with ADAM17 inh; inhibition, % at 6.95 µM; hit rate 47% among 2,900;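 active means mean inhibition over the triplicate runs exceeds the activity threshold set in the earlier primary screen, cut at about 20% in these data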;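 further: 0% = DMSO wells and 100% = marimastat wells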
ADAM17 confirm: ADAM17 inhibitors, hit retest, confirmation, biochemical, QFRET peptide cleavage; recombinant ADAM17, EDANS/DABCYL QFRET peptide cleavage; shares compounds with ADAM17 inh; hit rate 65% among 2,900; inhibition, % at 6.95 µM;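 active means mean inhibition across replicates above the hit cutoff set in the primary screen, cut at about 8.5% in these data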;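 further: 0% = DMSO wells and 100% = marimastat wells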
* = called active by the depositor; i = inactive; / = not tested or not shown.

SMILES	ADAM10 inh	Rce1 inh	PLC-beta3 inh	PLC-gamma1 inh	ADAM17 inh	ADAM10 counter	ADAM17 confirm
CN(C)CCN(C)Cc1ccccc1Sc1cccc2ccccc12	-5	i	2	3	2	/	/
CCOC(=O)N1CCC(NC(=O)CS(=O)(=O)Cc2nc(-c3cccc(Cl)c3)oc2C)CC1	-3	i	-7	7	9.6*	2	3
CCOC(=O)/C=C1\CN(Cc2ccc(OC)cc2)S(=O)(=O)c2ccccc21	17	i	6	5	9.7*	15	15*
O=C(Nc1ccc2c(c1)CCC2)c1cccc(S(=O)(=O)N2CCN(c3ccccc3)CC2)c1	16	i	-12	-8	9.1*	20*	15*
CCOC(=O)c1c(C)[nH]c(C)c1C(=O)COC(=O)/C=C/c1cccc(C(F)(F)F)c1	11	i	0	0	12*	27*	15*
NC(=O)Nc1cccc2ccccc12	-36	i	-15	-12	-7	/	/
CCOC(=O)N1CCN(C(=O)C[C@H]2C[C@@]3(C(=O)OC)C(=C[C@H](C(C)C)O[C@@H]3C3CC3)N(Cc3ccc(Cl)cc3Cl)C2=O)CC1	6	/	0	7	9.2*	18	12*
COc1ccc(S(=O)(=O)N2CCCC(N(C)CCc3ccccc3)C2)cc1OC (configuration not stated)	-6	i	-8	-4	-2	/	/
COC(=O)[C@]12C[C@H](CC(=O)NCc3cccc4ccccc34)C(=O)N(Cc3cccc4ccccc34)C1=C[C@H](COCc1ccccc1)O[C@@H]2C	12	/	-3	2	4	/	/
CCOc1ccc(Oc2ccc(NS(=O)(=O)c3cc(C(=O)O)ccc3Cl)cc2)cc1	-1	/	-13	7	14*	5	11*
COc1ccc(OC)c(NC(=O)COC(=O)C2CCC2)c1	-6	/	-5	0	1	/	/
CCOc1ccc(NS(=O)(=O)c2cc(Cl)ccc2OC)cc1	14	i	9	5	12*	12	7
CCn1c(CC(=O)Nc2cccc(OC)c2)nnc1SCC(=O)N1CCN(c2ccccc2)CC1	4	i	2	8	12*	30*	18*
Cc1ccc(S(=O)(=O)N2CCN(C(=O)COC(=O)c3ncc(Cl)c(Cl)c3Cl)CC2)c(C)c1	-11	/	-5	2	9.0*	8	8.9*
CC(C)c1ccc(NC(=O)CSc2n[nH]c(=O)n2-c2cccnc2)cc1	9	i	-6	3	1	/	/
Cc1ccc(-c2csc(C(C)(O)c3cccc(F)c3)n2)cc1C (configuration not stated)	13	/	-2	-1	4	/	/
CCOc1ccc(NC(=O)COC(=O)c2cc(S(=O)(=O)N3CCCC3)ccc2C)cc1	5	/	2	8	9.4*	16	7
O=C(c1ccc(F)cc1)C1CCN(C(=S)Nc2ccc(F)cc2)CC1	8	i	-1	5	2	/	/
CC1Sc2ccc(S(=O)(=O)N3CCC(C(=O)NCC(C)c4ccccc4)CC3)cc2NC1=O (configuration not stated)	10	i	0	6	16*	-6	1
COc1cccc(CNC(=O)C2CCCN(S(=O)(=O)c3c(C)noc3/C=C/N(C)C)C2)c1 (configuration not stated)	17	i	-23	-8	8.9*	12	7
COc1ccc(CNS(=O)(=O)/C=C/c2ccc(OC)cc2CNC(=O)OC(C)(C)C)cc1	11	/	4	0	9.4*	23*	9.7*
O=C1NC(Cc2ccccc2)c2nc3cc(Cl)ccc3c(=O)n2-c2ccccc21 (configuration not stated)	3	/	2	-2	-1	/	/
